Test results from the supplement of paper PMC10849652.
Targets with a hit are over-represented here; the source holds about 7,900 in all. About 0.6% of all pairs of compound and target were hits.

What follows are targets tested with C1=CC=C(C=C1)[C@H](COC2=CC3=C(C=C2)NC(=O)N3)NC(=O)C4=CC=CN(C4=O)CC5=CC(=C(C=C5)F)F (assay: log2 fold change, soluble protein after heating vs DMSO (PISA); higher = thermal stabilisation; K562 cells, 10 uM, 30 min; active = over 0.2 and 3.5 SD of the protein, either way, in both replicates (recomputed)).
Summary of the method: (§1)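 Thermal stability values are relative to control samples and come from duplicates. They are expressed as log2 fold changes. For measurement, K562 cells (2×10^6 cells/mL) received 10 μM compound for 30 min, and aliquots were heated for 3 min over 48°C-58°C, pooled, and extracted at 4°C in PBS with 0.5% NP-40. Soluble protein, the supernatant after 21,000xg for 90 min, was quantified by TMTpro 16plex LC-MS/MS with equalised channel sums.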

Sequence of UniProt Q96PU5 (Q96PU5 whole entry, looked up): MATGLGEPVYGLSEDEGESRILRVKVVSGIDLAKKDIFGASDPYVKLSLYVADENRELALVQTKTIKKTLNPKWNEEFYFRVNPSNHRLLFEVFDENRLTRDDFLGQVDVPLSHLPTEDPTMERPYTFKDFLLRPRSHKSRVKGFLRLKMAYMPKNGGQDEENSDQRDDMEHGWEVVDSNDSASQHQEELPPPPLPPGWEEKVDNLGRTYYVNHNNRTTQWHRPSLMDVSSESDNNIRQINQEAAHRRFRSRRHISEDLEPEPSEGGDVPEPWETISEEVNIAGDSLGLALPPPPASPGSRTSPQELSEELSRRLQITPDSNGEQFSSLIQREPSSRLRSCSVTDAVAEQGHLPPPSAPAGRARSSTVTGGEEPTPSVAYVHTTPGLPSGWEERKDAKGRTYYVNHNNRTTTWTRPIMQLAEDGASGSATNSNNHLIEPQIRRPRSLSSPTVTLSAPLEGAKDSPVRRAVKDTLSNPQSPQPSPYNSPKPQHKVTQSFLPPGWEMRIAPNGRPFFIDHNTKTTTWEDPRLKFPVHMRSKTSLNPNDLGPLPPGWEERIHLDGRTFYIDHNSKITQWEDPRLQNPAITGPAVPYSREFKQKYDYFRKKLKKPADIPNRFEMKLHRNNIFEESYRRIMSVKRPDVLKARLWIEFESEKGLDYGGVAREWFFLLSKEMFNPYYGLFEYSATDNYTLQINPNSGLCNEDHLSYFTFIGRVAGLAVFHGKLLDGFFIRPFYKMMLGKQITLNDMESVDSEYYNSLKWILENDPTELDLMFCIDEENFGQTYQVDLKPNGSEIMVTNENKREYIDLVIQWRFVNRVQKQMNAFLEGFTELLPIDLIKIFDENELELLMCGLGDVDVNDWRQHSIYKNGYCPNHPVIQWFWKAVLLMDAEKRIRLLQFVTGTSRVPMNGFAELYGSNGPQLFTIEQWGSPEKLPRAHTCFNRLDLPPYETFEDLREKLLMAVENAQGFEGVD
Sequence of UniProt Q92621 (Q92621 whole entry, looked up): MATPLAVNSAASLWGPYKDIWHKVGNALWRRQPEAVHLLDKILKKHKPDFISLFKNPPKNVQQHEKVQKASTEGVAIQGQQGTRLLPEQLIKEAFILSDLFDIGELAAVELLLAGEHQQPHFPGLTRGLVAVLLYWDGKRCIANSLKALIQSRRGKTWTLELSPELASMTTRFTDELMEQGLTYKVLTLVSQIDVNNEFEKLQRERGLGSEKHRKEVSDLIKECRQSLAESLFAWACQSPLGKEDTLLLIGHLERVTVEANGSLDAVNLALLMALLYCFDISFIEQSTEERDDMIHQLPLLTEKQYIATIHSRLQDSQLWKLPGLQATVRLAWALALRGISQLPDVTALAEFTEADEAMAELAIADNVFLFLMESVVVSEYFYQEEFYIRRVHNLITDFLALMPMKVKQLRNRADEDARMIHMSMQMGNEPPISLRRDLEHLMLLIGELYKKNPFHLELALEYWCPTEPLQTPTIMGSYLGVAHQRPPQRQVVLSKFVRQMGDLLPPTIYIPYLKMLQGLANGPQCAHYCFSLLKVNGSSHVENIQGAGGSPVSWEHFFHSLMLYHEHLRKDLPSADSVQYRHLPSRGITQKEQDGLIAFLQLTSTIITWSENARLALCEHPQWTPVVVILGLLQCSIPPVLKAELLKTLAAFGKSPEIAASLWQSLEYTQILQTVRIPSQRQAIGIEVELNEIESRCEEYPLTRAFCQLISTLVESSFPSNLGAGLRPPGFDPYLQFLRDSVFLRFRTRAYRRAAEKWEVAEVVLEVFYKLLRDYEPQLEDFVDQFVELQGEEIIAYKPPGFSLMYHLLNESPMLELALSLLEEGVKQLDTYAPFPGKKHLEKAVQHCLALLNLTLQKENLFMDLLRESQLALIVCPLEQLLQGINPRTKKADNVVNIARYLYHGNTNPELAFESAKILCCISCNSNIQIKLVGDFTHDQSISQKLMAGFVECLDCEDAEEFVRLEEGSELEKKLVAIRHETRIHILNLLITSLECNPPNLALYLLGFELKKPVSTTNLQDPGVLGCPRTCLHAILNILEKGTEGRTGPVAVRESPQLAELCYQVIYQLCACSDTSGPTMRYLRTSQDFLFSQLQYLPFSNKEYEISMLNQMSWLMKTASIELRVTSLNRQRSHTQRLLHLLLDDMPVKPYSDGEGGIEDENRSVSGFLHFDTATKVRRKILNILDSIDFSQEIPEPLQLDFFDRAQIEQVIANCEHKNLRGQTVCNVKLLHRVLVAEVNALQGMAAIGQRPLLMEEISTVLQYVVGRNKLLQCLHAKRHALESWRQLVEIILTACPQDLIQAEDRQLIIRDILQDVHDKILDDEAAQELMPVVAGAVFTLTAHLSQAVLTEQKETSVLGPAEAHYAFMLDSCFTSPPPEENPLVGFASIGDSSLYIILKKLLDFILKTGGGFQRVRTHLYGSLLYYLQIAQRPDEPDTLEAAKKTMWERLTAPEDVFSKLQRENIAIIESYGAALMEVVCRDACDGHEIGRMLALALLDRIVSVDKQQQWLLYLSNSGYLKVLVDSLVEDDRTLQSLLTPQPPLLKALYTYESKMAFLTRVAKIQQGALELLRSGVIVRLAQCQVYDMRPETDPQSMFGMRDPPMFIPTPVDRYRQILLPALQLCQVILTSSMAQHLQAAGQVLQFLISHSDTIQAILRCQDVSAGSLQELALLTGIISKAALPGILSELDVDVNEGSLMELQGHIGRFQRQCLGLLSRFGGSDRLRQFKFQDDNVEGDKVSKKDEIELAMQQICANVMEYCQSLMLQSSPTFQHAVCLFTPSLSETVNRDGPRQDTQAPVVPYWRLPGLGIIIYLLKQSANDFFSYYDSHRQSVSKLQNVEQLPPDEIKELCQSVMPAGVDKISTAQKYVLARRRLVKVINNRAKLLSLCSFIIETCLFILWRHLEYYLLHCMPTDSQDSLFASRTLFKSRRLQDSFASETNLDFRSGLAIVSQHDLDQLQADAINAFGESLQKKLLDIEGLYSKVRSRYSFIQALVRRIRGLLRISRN
Sequence of UniProt P55209 (P55209 whole entry, looked up): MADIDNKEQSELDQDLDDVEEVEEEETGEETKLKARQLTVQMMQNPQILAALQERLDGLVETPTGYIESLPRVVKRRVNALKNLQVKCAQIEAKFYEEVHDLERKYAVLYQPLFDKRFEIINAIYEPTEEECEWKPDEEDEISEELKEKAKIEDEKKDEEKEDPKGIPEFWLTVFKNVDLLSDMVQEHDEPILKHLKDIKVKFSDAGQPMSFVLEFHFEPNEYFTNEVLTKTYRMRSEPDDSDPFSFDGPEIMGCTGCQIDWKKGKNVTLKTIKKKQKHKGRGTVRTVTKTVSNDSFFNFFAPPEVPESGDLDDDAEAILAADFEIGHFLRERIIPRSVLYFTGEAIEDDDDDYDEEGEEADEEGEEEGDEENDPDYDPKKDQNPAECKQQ
Sequence of UniProt O15460 (O15460 whole entry, looked up): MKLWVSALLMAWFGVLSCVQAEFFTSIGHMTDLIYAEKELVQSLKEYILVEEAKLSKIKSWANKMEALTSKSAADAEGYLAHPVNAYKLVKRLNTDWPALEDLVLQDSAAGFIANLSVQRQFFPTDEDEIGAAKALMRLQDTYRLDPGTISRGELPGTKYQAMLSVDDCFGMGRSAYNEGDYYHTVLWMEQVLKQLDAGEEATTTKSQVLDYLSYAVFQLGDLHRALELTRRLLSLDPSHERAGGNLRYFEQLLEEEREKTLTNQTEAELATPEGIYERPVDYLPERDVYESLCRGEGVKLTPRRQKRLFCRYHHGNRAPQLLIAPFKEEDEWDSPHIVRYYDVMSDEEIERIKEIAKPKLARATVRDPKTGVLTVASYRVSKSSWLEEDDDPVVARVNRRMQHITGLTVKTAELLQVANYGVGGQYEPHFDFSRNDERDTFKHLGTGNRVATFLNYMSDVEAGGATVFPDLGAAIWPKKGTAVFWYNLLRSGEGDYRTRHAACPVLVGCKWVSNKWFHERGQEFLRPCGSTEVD
Sequence of UniProt Q9HAN9 (Q9HAN9 whole entry, looked up): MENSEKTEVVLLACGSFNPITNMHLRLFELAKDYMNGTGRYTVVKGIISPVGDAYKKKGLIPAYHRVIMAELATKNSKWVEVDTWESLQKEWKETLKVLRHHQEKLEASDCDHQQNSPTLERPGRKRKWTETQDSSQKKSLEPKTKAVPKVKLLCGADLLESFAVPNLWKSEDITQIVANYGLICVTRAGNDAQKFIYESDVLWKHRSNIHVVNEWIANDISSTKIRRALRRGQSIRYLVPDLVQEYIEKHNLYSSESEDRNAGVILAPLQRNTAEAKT
Sequence of UniProt Q99747 (Q99747 whole entry, looked up): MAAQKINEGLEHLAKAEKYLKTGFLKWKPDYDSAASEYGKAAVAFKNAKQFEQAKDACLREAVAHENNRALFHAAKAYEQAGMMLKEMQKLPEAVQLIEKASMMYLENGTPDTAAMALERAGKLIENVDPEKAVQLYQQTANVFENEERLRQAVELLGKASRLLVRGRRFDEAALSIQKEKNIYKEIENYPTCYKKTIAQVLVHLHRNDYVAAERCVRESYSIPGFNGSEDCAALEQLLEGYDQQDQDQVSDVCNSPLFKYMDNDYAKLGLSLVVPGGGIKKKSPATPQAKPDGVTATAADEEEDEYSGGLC
Sequence of UniProt Q8WV92 (Q8WV92 whole entry, looked up): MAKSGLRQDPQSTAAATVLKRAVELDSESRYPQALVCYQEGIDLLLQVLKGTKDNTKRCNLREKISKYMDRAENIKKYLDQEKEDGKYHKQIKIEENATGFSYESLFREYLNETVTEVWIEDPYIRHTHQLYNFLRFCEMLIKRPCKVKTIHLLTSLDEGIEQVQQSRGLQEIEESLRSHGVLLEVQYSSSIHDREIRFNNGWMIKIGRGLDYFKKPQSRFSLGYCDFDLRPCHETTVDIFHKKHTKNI
Sequence of UniProt Q9BWT6 (Q9BWT6 whole entry, looked up): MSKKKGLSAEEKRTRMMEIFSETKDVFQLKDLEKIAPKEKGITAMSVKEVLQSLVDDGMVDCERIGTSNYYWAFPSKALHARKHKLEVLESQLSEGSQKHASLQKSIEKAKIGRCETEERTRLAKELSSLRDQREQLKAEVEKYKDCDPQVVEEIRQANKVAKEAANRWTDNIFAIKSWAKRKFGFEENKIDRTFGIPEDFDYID

Target | log2 fold change
OSTM1 (UniProt Q86WC4) | 0.023 (inactive)
NNT (UniProt Q13423) | -0.014 (inactive)
MRPS24 (UniProt Q96EL2) | -0.016 (inactive)
NFX1 (UniProt Q12986) | -0.011 (inactive)
NA (UniProt B2RBV5) | 0.002 (inactive)
NDUFB10 (UniProt O96000) | 0.048 (inactive)
NMU (UniProt P48645) | -0.109 (inactive)
NFATC3 (UniProt Q12968) | -0.03 (inactive)
NRGN (UniProt Q92686) | 0.048 (inactive)
OSTC (UniProt Q9NRP0) | -0.031 (inactive)
NPM3 (UniProt O75607) | 0.066 (inactive)
NHLRC2 (UniProt Q8NBF2) | -0.027 (inactive)
NMNAT1 (UniProt Q9HAN9) | 0.1 (inactive)
MTHFD1 (UniProt P11586) | -0.059 (inactive)
MRPS18B (UniProt Q9Y676) | -0.055 (inactive)
NMRAL1 (UniProt Q9HBL8) | -0.12 (inactive)
MON1B (UniProt Q7L1V2) | -0.032 (inactive)
NUP205 (UniProt Q92621) | -0.004 (inactive)
MRPS12 (UniProt O15235) | 0.019 (inactive)

Target | log2 fold change
NA (UniProt J3KR12) | -0.042 (inactive)
NR2C2 isoform 2 (UniProt P49116) | -0.011 (inactive)
NAPG (UniProt Q99747) | -0.036 (inactive)
P4HA2 (UniProt O15460) | 0.006 (inactive)
NEDD4L (UniProt Q96PU5) | 0.014 (inactive)
NPEPPS (UniProt P55786) | -0.044 (inactive)
OVCA2 (UniProt Q8WZ82) | -0.152 (inactive)
MRPS33 (UniProt Q9Y291) | 0.005 (inactive)
NA, A0A096LPI6 | 0.055 (inactive)
MYSM1 (UniProt Q5VVJ2) | 0.07 (inactive)
MRPS5 (UniProt P82675) | -0.017 (inactive)
NME2P1 (UniProt O60361) | -0.171 (inactive)
OXA1L (UniProt Q15070) | 0.014 (inactive)
MITD1 (UniProt Q8WV92) | -0.058 (inactive)
MND1 (UniProt Q9BWT6) | 0.009 (inactive)
NIPSNAP2 (UniProt C9J7B1) | -0.069 (inactive)
NKTR (UniProt P30414) | 0.014 (inactive)
NAP1L1 (UniProt P55209) | -0.072 (inactive)
MORC2 (UniProt Q9Y6X9) | -0.293 (inactive)

What follows are targets tested with CC1=C(SC2=C1C(=N[C@H](C3=NN=C(N32)C)CC(=O)N)C4=CC=C(C=C4)Cl)C in the same assay as above.
Summary of the method: as §1

Target | log2 fold change
OSTM1 (UniProt Q86WC4) | 0.036 (inactive)
NNT (UniProt Q13423) | 0.091 (inactive)
MRPS24 (UniProt Q96EL2) | -0.026 (inactive)
NFX1 (UniProt Q12986) | -0.161 (inactive)
NDUFB10 (UniProt O96000) | 0.009 (inactive)
NMU (UniProt P48645) | 0.008 (inactive)
NFATC3 (UniProt Q12968) | 0.081 (inactive)
OSTC (UniProt Q9NRP0) | 0.048 (inactive)
NPM3 (UniProt O75607) | -0.08 (inactive)
NHLRC2 (UniProt Q8NBF2) | 0.038 (inactive)
NMNAT1 (UniProt Q9HAN9) | -0.055 (inactive)
MTHFD1 (UniProt P11586) | 0.024 (inactive)
MRPS18B (UniProt Q9Y676) | -0.113 (inactive)
NMRAL1 (UniProt Q9HBL8) | -0.017 (inactive)
MON1B (UniProt Q7L1V2) | 0.044 (inactive)
NUP205 (UniProt Q92621) | 0.035 (inactive)
MRPS12 (UniProt O15235) | -0.121 (inactive)
NR2C2 isoform 2 (UniProt P49116) | 0.046 (inactive)
NAPG (UniProt Q99747) | 0.044 (inactive)
P4HA2 (UniProt O15460) | -0.033 (inactive)
NEDD4L (UniProt Q96PU5) | 0.038 (inactive)
NPEPPS (UniProt P55786) | 0.064 (inactive)
MRPS33 (UniProt Q9Y291) | -0.057 (inactive)
NA, A0A096LPI6 | -0.023 (inactive)
MRPS5 (UniProt P82675) | 0.009 (inactive)
NME2P1 (UniProt O60361) | 0.079 (inactive)
OXA1L (UniProt Q15070) | -0.01 (inactive)
MITD1 (UniProt Q8WV92) | 0.022 (inactive)
MND1 (UniProt Q9BWT6) | 0.012 (inactive)
NAP1L1 (UniProt P55209) | 0.003 (inactive)

These targets were tested with CC1=C2C(=CC=C1)N=C(N(C2=O)C3=CC=CC=C3C)CN4C=NC5=C(N=CN=C54)N in the same assay as above.
Summary of the method: as §1

Target | log2 fold change
OSTM1 (UniProt Q86WC4) | 0.058 (inactive)
NNT (UniProt Q13423) | 0.044 (inactive)
MRPS24 (UniProt Q96EL2) | -0.026 (inactive)
NFX1 (UniProt Q12986) | -0.068 (inactive)
NDUFB10 (UniProt O96000) | 0.06 (inactive)
NMU (UniProt P48645) | -0.03 (inactive)
NFATC3 (UniProt Q12968) | 0.12 (inactive)
OSTC (UniProt Q9NRP0) | 0.063 (inactive)
NPM3 (UniProt O75607) | -0.087 (inactive)
NHLRC2 (UniProt Q8NBF2) | 0.127 (inactive)
NMNAT1 (UniProt Q9HAN9) | -0.088 (inactive)
MTHFD1 (UniProt P11586) | 0.018 (inactive)
MRPS18B (UniProt Q9Y676) | -0.041 (inactive)
NMRAL1 (UniProt Q9HBL8) | 0.025 (inactive)
MON1B (UniProt Q7L1V2) | 0.056 (inactive)
NUP205 (UniProt Q92621) | 0.08 (inactive)
MRPS12 (UniProt O15235) | -0.176 (inactive)
NR2C2 isoform 2 (UniProt P49116) | 0.059 (inactive)
NAPG (UniProt Q99747) | 0.073 (inactive)
P4HA2 (UniProt O15460) | -0.014 (inactive)
NEDD4L (UniProt Q96PU5) | 0.039 (inactive)
NPEPPS (UniProt P55786) | 0.159 (inactive)
MRPS33 (UniProt Q9Y291) | -0.114 (inactive)
NA, A0A096LPI6 | -0.001 (inactive)
MRPS5 (UniProt P82675) | -0.03 (inactive)
NME2P1 (UniProt O60361) | 0.063 (inactive)
OXA1L (UniProt Q15070) | 0.018 (inactive)
MITD1 (UniProt Q8WV92) | -0.326 (inactive)
MND1 (UniProt Q9BWT6) | 0.081 (inactive)
NAP1L1 (UniProt P55209) | 0.17 (inactive)
